Here are results for 52 molecules from ChEMBL document CHEMBL4513216, “Probing the Open Global Health Chemical Diversity Library for Multistage-Active Starting Points for Next-Generation Antimalarials” (ACS Infect Dis, 2020).

Molecules are shown by their SMILES. Among all 65,000 compounds or so, about 2,100 (3.2%) showed an effect of 50% or more. The median lay at about -52%. What follows is part of a selection rich in strong results, with near analogues and random picks from the rest.

This experiment deals with Plasmodium falciparum. Briefly: Screen against P. falciparum Asexual Blood Stage (ABS), at 5uM. Type of experiment: functional, Dd2. To be noted: tested at 5 uM.
Regarding `Cc1noc(C)c1CN1CC[C@H]2C[C@@H](c3ccncn3)O[C@@H]2C1`, the INHIBITION is listed as -98.1%.
`COc1cccc(CN(C)Cc2[nH]c3ccccc3c2C)c1O`: the INHIBITION is given as 88.7%.
Consider `Clc1ccccc1C1(c2ccnc(-c3ccncc3)n2)CCNCC1`, for which the INHIBITION is listed as 83.6%.
The value for `NC(=O)c1cnn2c1NCC(CNCC1(c3ccccc3)CCC1)C2` (configuration not stated) was 22.7%.
The value for `O=C(C1CCCC1)N1C[C@@H]2CCNC[C@@H]21` was -78.2%.
As to `Cc1cc(C(F)(F)F)cc(=O)n1CCn1cc(Cl)cn1`, the INHIBITION is reported as 18.5%.
As to `CN1CCN2C(=O)N(C3CCCCC3)C[C@H]2C1`, the INHIBITION is given as -52.1%.
In the case of `COc1ccc(CN2C[C@H]3C[C@H](CN(C)C)O[C@H]3C2)cc1`, the INHIBITION was determined as 79.6%.
As for `Cn1cccc1C(CNC(=O)COc1ccc(Cl)cc1Cl)N1CCCC1` (configuration not stated), the INHIBITION is given as 74.3%.
With `CC1CCCCN1C(=O)c1coc(COc2cccc3cnccc23)n1` (configuration not stated), the INHIBITION is 86.5%.
Turning to `CCCS(=O)(=O)N1CCc2c(COCC)cncc2C1`, the INHIBITION is listed as -24.8%.
With `Fc1cccc(CN2CCC3(CCN3c3ncccn3)C2)c1` (configuration not stated), the INHIBITION is listed as 27.1%.
With `Cn1ccnc1C(O)(CCNCc1ccc(Cl)o1)C(F)(F)F` (configuration not stated) the figure was 71.1%.
On to `CCNc1ccnc(N2Cc3cnc(CC(C)C)nc3C2)n1`, for which the INHIBITION is 74.6%.
With `CC(Cn1cccn1)NCc1nc(-c2ccco2)no1` (configuration not stated) the figure was -82%; with `CN1C[C@H]2N(c3ncccn3)CCC[C@@]2(C(=O)NCC2CC2)C1`, -48.6%.
With `CN1CCCCC1c1ccc(-n2ccnc2)nc1` (configuration not stated) the figure was -5.64%.
The value for `CN(C)[C@@H]1CCN(C(=O)Cc2cccs2)[C@H]1Cc1ccncc1` was -51.7%; that for `O=C1C[C@@H]2[C@H](CCN2Cc2ccccn2)N1Cc1ccncc1` was 19.2%.
With `Cc1cccnc1CCNC(=O)[C@@]12CNC[C@@H]1CN(S(C)(=O)=O)C2`, the INHIBITION is listed as -50.4%.
As for `Cc1cccc(CN2C[C@H](OCc3ccccn3)[C@H]3COC[C@H]32)n1`, the INHIBITION came out at -21.3%.
Regarding `O=C1CO[C@@H]2CNC[C@H]2N1CC1CC1`, the INHIBITION is -97.4%.
Regarding `CN(C)C[C@H]1C[C@@H]2CN(Cc3ccco3)C[C@@H]2O1`, the INHIBITION stood at 38.9%.
For `Cc1ccc(CC(=O)N2CCN(CC(O)C(C)(C)C)CC2)cn1` (configuration not stated), the INHIBITION was -202%.
With `O=C(NCc1cccnc1)C1=NOC2(CCCN(CCO)C2)C1` (configuration not stated) the figure was -58.4%; with `Cn1cc(CN2C[C@@H]3OCCN(c4ncccn4)[C@@H]3C2)cn1`, -106%; with `CNC(=O)[C@H]1C[C@@H]2CN(C(=O)c3ccncc3F)C[C@@H]2N1C`, -96.9%.
For `O=C(Nc1cccnc1)[C@H]1CN(Cc2ccco2)C[C@H]2OCC[C@@H]12`, the INHIBITION was -115%.
With `CO[C@@H]1CC[C@H]2[C@H]1OCCN2Cc1ccccn1` the figure was -64.6%.
With `c1cnn(CC2CCN(c3nc(C4CC4)nc4c3CCNCC4)CC2)c1` the figure was 91%; with `c1ccc(NC[C@@H]2CCC[C@@H]3CN(Cc4cc[nH]n4)C[C@@H]32)nc1`, -29.8%.
With `CNc1cc(C)nc(N2Cc3cnn(Cc4ccc(F)cc4)c3C2)n1` the figure was 91.9%; with `OC1(CN2CCC(Oc3cccc(C(F)(F)F)c3)CC2)CCNC1` (configuration not stated), 90.3%.
For the molecule `Cc1nc(=O)c(CC(=O)N2C[C@H]3CC[C@@H](C2)N(CC2CCC2)C3)c(C)[nH]1`, the INHIBITION is on record as -89.5%.
With `CCOCc1nc2c(c(N3CCN4CCCC4C3)n1)CCNCC2` (configuration not stated), the INHIBITION is -33.2%.
The value for `CCc1nc(CN2CCCN(C(=O)Cc3cccs3)CC2)cs1` was 3.65%; that for `COc1cc(CNCC(O)c2ccc(F)cc2F)cc2c1OCO2` (configuration not stated) was 85.5%.
As to `COC(=O)c1ccc(C2SCC(=O)Nc3c2cnn3C(C)(C)C)cc1` (configuration not stated), the INHIBITION is listed as -53.3%.
Turning to `O=C(Cc1ccsc1)N1CCN(CCOc2ccccc2)CC1`, the INHIBITION was found to be 19.5%.
For the molecule `O=C(C1CC1)N1CCc2c(ncnc2N2CCN3CCCC3C2)C1` (configuration not stated), the INHIBITION was -21.1%.
The value for `O=C(NC[C@H]1C[C@@H]2CCN1C[C@@H]2CN1CCCC1)c1ccco1` was -62.4%.
`O=C1CC2(CCN(Cc3ccc(Cl)s3)C2)C(=O)N1` (configuration not stated): the INHIBITION is listed as -155%.
`CCn1cc(NC(=O)N2CCN(C(=O)Oc3ccccc3)CC2)cn1`: the INHIBITION was -56.8%.
With `COCC(=O)NC[C@H]1C[C@@H]2CCN1C[C@@H]2CN(C)c1ccccc1` the figure was -64.8%; with `Cc1cc(N2CCOC(c3ccccn3)C2)nc(N)n1` (configuration not stated), 75.1%.
The value for `COc1ccc(CNC(C)Cn2cccn2)cc1OC` (configuration not stated) was -66.8%; that for `CCN1CCNC(=O)C12CCN(C(=O)Cc1ccccn1)CC2` was -95%; that for `CC(C)=CCN1C[C@@H]2CC[C@H]1CN(C(=O)CSc1ccncc1)C2` was -26.7%.
With `Cc1sc2nc(CCN)nc(N3CCC(N4CCCC4)CC3)c2c1C` the figure was 84.3%.
As for `COc1ccc(CCNCc2ccco2)cc1OC`, the INHIBITION is 5.79%.
The value for `COCCN1CCCC12CCCN(c1ncccn1)C2` (configuration not stated) was -47.3%.
As for `OCCN1CCC(CNCc2ccc(Br)cc2)CC1`, the INHIBITION is recorded as 86.7%.
